Results as given in PubChem BioAssay.
Unmarked numbers belong to inactive results. The source made the active and inactive calls.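 How the source made its calls, unless noted: active means mean inhibition over 43.08%, the solvent-only control mean plus 3 SD; inactive means the rest.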

Legend:
[1] = molecular target: Nuclear receptor coactivator 3 (Homo sapiens) (UniProt Q9Y6Q9); experiment: SRC3 coactivator transcriptional activity inhibitors, confirmation, cell-based, luminescence, quadruplicate (AID 588792); settings: HEK293 GAL4-SRC3 luciferase reporter, at 3.6 µM, hits give high values;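 further: 0% = DMSO treated cells and 100% = gossypol at 36 µM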
Sequence of Nuclear receptor coactivator 3 (Homo sapiens) (Q9Y6Q9 whole entry, looked up, the tested form may be a part): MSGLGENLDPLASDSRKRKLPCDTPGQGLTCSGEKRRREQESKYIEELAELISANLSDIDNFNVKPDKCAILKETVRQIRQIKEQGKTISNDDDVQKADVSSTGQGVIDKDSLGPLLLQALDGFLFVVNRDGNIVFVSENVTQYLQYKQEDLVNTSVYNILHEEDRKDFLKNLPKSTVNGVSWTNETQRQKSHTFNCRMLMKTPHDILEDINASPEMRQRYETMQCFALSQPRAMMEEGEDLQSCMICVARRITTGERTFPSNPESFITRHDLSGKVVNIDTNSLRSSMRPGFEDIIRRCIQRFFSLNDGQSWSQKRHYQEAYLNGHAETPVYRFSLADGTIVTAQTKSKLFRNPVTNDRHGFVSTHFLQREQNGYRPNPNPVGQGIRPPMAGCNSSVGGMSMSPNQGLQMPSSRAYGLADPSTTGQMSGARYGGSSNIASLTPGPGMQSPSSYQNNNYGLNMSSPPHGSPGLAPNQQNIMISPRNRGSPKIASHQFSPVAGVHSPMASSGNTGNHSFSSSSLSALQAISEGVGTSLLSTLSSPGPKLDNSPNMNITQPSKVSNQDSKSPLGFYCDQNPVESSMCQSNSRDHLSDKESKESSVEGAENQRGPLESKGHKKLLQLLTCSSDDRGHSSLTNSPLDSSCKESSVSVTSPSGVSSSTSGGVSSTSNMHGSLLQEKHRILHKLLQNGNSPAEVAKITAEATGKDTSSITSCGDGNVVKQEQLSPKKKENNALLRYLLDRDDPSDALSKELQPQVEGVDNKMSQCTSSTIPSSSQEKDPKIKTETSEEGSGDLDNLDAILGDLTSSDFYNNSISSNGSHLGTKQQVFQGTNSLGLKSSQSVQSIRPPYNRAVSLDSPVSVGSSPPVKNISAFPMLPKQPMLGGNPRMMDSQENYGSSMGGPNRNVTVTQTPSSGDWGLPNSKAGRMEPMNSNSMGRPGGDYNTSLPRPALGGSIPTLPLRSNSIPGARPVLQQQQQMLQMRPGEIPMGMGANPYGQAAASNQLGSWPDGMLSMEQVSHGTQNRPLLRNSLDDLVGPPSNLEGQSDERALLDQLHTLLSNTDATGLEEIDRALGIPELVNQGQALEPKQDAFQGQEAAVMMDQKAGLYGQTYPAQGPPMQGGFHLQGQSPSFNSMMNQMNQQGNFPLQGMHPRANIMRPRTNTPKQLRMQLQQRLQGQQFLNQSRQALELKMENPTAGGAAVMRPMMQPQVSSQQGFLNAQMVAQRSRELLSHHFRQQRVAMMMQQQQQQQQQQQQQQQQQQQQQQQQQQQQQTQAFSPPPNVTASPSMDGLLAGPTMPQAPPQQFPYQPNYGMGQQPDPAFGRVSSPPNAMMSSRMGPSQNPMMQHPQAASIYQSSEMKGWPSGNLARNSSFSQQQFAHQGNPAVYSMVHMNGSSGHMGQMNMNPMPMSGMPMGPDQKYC

[2] = test system: transactivating tegument protein VP16 (Human herpesvirus 1), Gal4-VP16 luciferase reporter; experiment: VP16 transactivation inhibitors, counter-screen for SRC3 inhibitor project, cell-based, luminescence, high throughput (AID 588794; in the data active means inhibition above about 30%); settings: mammalian cells, VP16-driven luciferase reporter luminescence; at 3.6 µM; hits give high values
[3] = molecular target: Nuclear receptor coactivator 1 (Homo sapiens) (UniProt Q15788); experiment: SRC1 coactivator transcriptional activity inhibitors, confirmation, cell-based, luminescence, quadruplicate (AID 588820;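 active means mean inhibition above 46.68%, the untreated control wells mean plus 3 SD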;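 further: 0% = DMSO wells and 100% = gossypol 36 µM treated wells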); settings: HEK293 GAL4-SRC1 luciferase reporter, at 3.6 µM, hits give high values
Sequence of Nuclear receptor coactivator 1 (Homo sapiens) (Q15788 whole entry, looked up, the tested form may be a part): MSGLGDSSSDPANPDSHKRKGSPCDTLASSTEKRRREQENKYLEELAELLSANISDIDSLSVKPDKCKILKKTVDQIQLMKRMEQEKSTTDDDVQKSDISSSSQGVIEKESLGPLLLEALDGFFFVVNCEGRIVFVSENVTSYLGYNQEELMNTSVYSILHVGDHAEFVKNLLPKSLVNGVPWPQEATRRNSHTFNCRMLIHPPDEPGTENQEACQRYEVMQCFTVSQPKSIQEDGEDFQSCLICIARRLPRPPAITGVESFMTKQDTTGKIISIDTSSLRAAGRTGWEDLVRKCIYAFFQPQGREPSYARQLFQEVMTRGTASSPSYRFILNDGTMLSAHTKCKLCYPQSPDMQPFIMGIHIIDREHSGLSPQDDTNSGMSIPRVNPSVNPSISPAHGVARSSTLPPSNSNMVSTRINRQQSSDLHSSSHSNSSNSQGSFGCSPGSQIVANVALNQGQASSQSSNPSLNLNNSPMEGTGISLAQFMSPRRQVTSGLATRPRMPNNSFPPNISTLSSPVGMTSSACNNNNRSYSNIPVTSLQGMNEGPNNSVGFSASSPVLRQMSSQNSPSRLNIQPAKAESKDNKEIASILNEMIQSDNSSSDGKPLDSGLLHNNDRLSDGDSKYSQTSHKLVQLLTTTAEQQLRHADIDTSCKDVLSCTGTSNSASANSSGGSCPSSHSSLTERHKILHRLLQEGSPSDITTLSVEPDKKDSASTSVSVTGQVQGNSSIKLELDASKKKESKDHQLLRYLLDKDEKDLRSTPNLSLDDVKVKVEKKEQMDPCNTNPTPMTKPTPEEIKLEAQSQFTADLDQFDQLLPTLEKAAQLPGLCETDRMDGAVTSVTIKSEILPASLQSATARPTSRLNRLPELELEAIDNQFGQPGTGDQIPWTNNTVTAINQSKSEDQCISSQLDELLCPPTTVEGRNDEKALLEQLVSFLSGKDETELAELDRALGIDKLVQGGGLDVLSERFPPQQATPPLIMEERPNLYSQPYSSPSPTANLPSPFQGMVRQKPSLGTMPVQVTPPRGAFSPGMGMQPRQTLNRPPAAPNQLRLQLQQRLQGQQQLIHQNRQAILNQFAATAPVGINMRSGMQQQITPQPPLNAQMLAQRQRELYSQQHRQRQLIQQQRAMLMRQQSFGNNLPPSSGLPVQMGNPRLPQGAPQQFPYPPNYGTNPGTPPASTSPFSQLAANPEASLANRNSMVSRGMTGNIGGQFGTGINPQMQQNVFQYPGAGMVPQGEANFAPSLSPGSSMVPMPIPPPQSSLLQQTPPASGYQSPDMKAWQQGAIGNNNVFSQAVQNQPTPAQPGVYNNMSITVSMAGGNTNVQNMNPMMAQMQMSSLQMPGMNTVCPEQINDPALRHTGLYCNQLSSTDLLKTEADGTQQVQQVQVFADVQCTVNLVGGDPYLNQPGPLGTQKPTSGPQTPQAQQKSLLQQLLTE

[4] = VP16 transactivation inhibitors, counter-screen for SRC1 inhibitor project, cell-based, luminescence, high throughput (AID 588824; in the data active means inhibition above about 25%); settings: cell-based VP16 transactivation luciferase luminescence; at 3.6 µM; hits give high values

SMILES: O=c1[nH]cc(F)c(=O)[nH]1
- inhibition [1]: 14.7%
- inhibition [2]: 31% (active)
- inhibition [3]: 8.56%
- inhibition [4]: 22.3%

SMILES: Nc1ccc(Cn2ccc3c4c(N)nc(N)nc4ccc32)cc1
- inhibition [1]: 66.1% (active)
- inhibition [2]: 32% (active)
- inhibition [3]: 67.7% (active)
- inhibition [4]: 36.9% (active)

SMILES: CCN(CC)c1ccc(/C=N/NC(=O)CCC(=O)NCc2ccccc2)c(O)c1
- inhibition [1]: 22.7%
- inhibition [2]: 21.6%
- inhibition [3]: 12.5%
- inhibition [4]: 28.9% (active)

SMILES: CCCCOC(=O)c1[nH]c2c(c1C)C(=O)CC(c1cc(OC)c(OC)c(OC)c1)C2 (centres undefined)
- inhibition [1]: 8.2%
- inhibition [2]: 28%
- inhibition [3]: -1.5%
- inhibition [4]: 32.1% (active)

SMILES: COc1ccc(C(=O)Cn2c(C(C)=O)nc3ccccc32)cc1
- inhibition [1]: -0.47%
- inhibition [2]: -3.82%
- inhibition [3]: -13.6%
- inhibition [4]: -8.2%

SMILES: COC1C(OC(=O)/C=C/C=C/C=C/C=C/C(=O)O)CCC2(CO2)C1C1(C)OC1CC=C(C)C (centres undefined) (tested in a mixture with another compound)
- inhibition [1]: 17.6%
- inhibition [2]: 20.7%
- inhibition [3]: 9.4%
- inhibition [4]: 20.7%

SMILES: CC(C)(C)OC(=O)NCCCC[C@H](NC(=O)c1nc[nH]c1C(=O)N[C@@H](CCCCNC(=O)OC(C)(C)C)C(=O)OC(C)(C)C)C(=O)OC(C)(C)C
- inhibition [1]: -4.98%
- inhibition [2]: -9.56%
- inhibition [3]: -34.5%
- inhibition [4]: -3.49%

SMILES: COc1cc(/C=C2\SC(N)=NC2=O)cc(OC)c1
- inhibition [1]: 20.4%
- inhibition [2]: 27.3%
- inhibition [3]: 34.7%
- inhibition [4]: 18.9%

SMILES: COc1cc2oc(=O)cc(-c3ccc(-c4ccc(CO)cc4)cc3)c2c(OC)c1OC
- inhibition [1]: 45.9% (active)
- inhibition [2]: 28.3%
- inhibition [3]: 32.9%
- inhibition [4]: 32.5% (active)

SMILES: O=C(Nc1ccc([N+](=O)[O-])cc1)Nc1ccc(OC(F)F)c(Cl)c1
- inhibition [1]: 22.9%
- inhibition [2]: 32.5% (active)
- inhibition [3]: 10.3%
- inhibition [4]: 39.7% (active)

SMILES: Cc1cn([C@@H](CCCCNC(=O)OC(C)(C)C)C(=O)NCCCCCCCCCCC(=O)N2CCN(C(=O)OC(C)(C)C)CC2)nn1
- inhibition [1]: 12.4%
- inhibition [2]: 25.6%
- inhibition [3]: 4.04%
- inhibition [4]: 41.8% (active)

SMILES: CC(O)CC(C(=O)NNc1ccccc1)C(=O)NNc1ccccc1 (centres undefined)
- inhibition [1]: 10.1%
- inhibition [2]: 16%
- inhibition [3]: -6.15%
- inhibition [4]: 13.1%

SMILES: O=C(NC1CCCN(Cc2ccccc2F)C1)c1cccc(N2CCCC2=O)c1 (centres undefined)
- inhibition [1]: 3.31%
- inhibition [2]: -7.69%
- inhibition [3]: -4.75%
- inhibition [4]: -1.08%

SMILES: CC(=O)Nc1ccc(SCC(=O)c2cc(C)n(-c3ccccc3)c2C)cc1
- inhibition [1]: 30.3%
- inhibition [2]: 19.6%
- inhibition [3]: -4.5%
- inhibition [4]: -6.91%

SMILES: O=C(NC(=S)/C(=C1\CCCCCN1)[N+](=O)[O-])c1ccccc1
- inhibition [1]: 32.1%
- inhibition [2]: 9.73%
- inhibition [3]: -25.3%
- inhibition [4]: -33%

SMILES: CC(C)(C)c1ccc(/C=C2\SC(=O)N(CCNC(=O)c3cccc(S(=O)(=O)N4CCOCC4)c3)C2=O)cc1
- inhibition [1]: -11.1%
- inhibition [2]: -19.8%
- inhibition [3]: -58.1%
- inhibition [4]: -59.9%

SMILES: Cn1c(=O)c2c(nc(NCc3ccco3)n2C/C=C/c2ccccc2)n(C)c1=O
- inhibition [1]: 36.4%
- inhibition [2]: 44% (active)
- inhibition [3]: 18.6%
- inhibition [4]: 39.9% (active)

SMILES: O=C(N/N=C/c1cc([N+](=O)[O-])ccc1O)c1cccc(N2CCCC2=O)c1
- inhibition [1]: 15.9%
- inhibition [2]: 14.3%
- inhibition [3]: 34.5%
- inhibition [4]: 4.04%

SMILES: NC(=O)N=Nc1c2[nH]c3ccccc3nc-2c2ccccc12
- inhibition [1]: -8.03%
- inhibition [2]: 45% (active)
- inhibition [3]: -11.8%
- inhibition [4]: 48.8% (active)

SMILES: O=C(Nc1c2ccccc2nc2ccccc12)C(Cl)(Cl)Cl
- inhibition [1]: -27%
- inhibition [2]: 10.5%
- inhibition [3]: -35%
- inhibition [4]: 8.17%

SMILES: c1ccc(-c2noc(-c3ccc4c(c3)OCO4)n2)nc1
- inhibition [1]: 17.6%
- inhibition [2]: 7.86%
- inhibition [3]: 8.09%
- inhibition [4]: 33.7% (active)

SMILES: CC(C)n1cc(/C=C/c2cc[n+](C)cc2)c2ccccc21
- inhibition [1]: 14%
- inhibition [2]: 21%
- inhibition [3]: 16.8%
- inhibition [4]: 30.3% (active)

SMILES: CCN(CC)S(=O)(=O)c1cccc(NC(=O)COC(=O)c2[nH]c(C)c(C(C)=O)c2C)c1
- inhibition [1]: 20%
- inhibition [2]: 42.5% (active)
- inhibition [3]: 6.19%
- inhibition [4]: 42.8% (active)

SMILES: COc1cccc(-c2ccc3ncnc(NCc4cccnc4)c3c2)c1
- inhibition [1]: 45.5% (active)
- inhibition [2]: 31.6% (active)
- inhibition [3]: 24.8%
- inhibition [4]: 36.2% (active)

SMILES: Nc1nccc(-c2ccc(-n3cnc4ccccc43)cc2)n1
- inhibition [1]: 56.7% (active)
- inhibition [2]: 27.4%
- inhibition [3]: 57.7% (active)
- inhibition [4]: 26.3% (active)

SMILES: O=[N+]([O-])c1cccc2c1ccc1ncccc12
- inhibition [1]: 33%
- inhibition [2]: 11.7%
- inhibition [3]: 36%
- inhibition [4]: 15.9%

SMILES: CCOC(=O)C(=Cc1cc(=O)c(OC)co1)C(=O)OCC
- inhibition [1]: 48.6% (active)
- inhibition [2]: 52.1% (active)
- inhibition [3]: -0.65%
- inhibition [4]: 53.4% (active)

SMILES: O=c1[nH]c(=O)n(C2C[C@H](O)[C@@H](CO)O2)cc1C(F)(F)F (some centres undefined)
- inhibition [1]: 45.7% (active)
- inhibition [2]: 40% (active)
- inhibition [3]: 54.4% (active)
- inhibition [4]: 44.3% (active)

SMILES: Cc1cc(C)c2c(N)c3ccccc3nc2n1
- inhibition [1]: 15.2%
- inhibition [2]: 54.6% (active)
- inhibition [3]: 3.44%
- inhibition [4]: 53.4% (active)

SMILES: Cc1ccc2c(C)nc(Nc3nc(CSc4nc5ccccc5[nH]4)cc(=O)[nH]3)nc2c1
- inhibition [1]: 12.4%
- inhibition [2]: 16.1%
- inhibition [3]: -14.6%
- inhibition [4]: 17.5%

SMILES: CCC(=O)Oc1c(C(=O)CC)cc2c(C)cc(=O)oc2c1C
- inhibition [1]: 15.1%
- inhibition [2]: 17.6%
- inhibition [3]: 25.6%
- inhibition [4]: 15.6%

SMILES: O=C(N/N=C/c1ccccc1O)c1cccc(C(F)(F)F)c1
- inhibition [1]: 57.9% (active)
- inhibition [2]: 43.2% (active)
- inhibition [3]: 65.9% (active)
- inhibition [4]: 48.8% (active)

SMILES: COc1ccc(-c2coc3c(C(=O)Nc4cc(OC)c(OC)c(OC)c4)cccc23)c(C)c1
- inhibition [1]: 19.8%
- inhibition [2]: 29.8% (active)
- inhibition [3]: 0.16%
- inhibition [4]: 31.8% (active)

SMILES: CN(Cc1c(C(=O)N/N=C/c2cccc(F)c2)nnn1-c1nonc1N)C1CCCCC1
- inhibition [1]: -12.4%
- inhibition [2]: 3.59%
- inhibition [3]: 6.95%
- inhibition [4]: -3.15%

SMILES: CCCCC(=O)OCC(=O)C1(O)Cc2c(O)c3c(c(O)c2C(OC2CC(NC(=O)C(F)(F)F)C(O)C(C)O2)C1)C(=O)c1c(OC)cccc1C3=O (centres undefined)
- inhibition [1]: 26%
- inhibition [2]: 10.2%
- inhibition [3]: 29.3%
- inhibition [4]: 16.3%

SMILES: CCCCCCCCCn1c2c(c(=N)c3c1CCC3)CCC2
- inhibition [1]: 89.7% (active)
- inhibition [2]: 85.2% (active)
- inhibition [3]: 71.4% (active)
- inhibition [4]: 84.8% (active)

SMILES: Cn1c(Sc2ccc(Cl)cc2)c(C=O)c2ccccc21
- inhibition [1]: 52.3% (active)
- inhibition [2]: 43.6% (active)
- inhibition [3]: 60% (active)
- inhibition [4]: 37% (active)

SMILES: CC1(C)CCSC(/C=C/c2ccccc2)=N1
- inhibition [1]: 62.4% (active)
- inhibition [2]: 45.5% (active)
- inhibition [3]: 46.1%
- inhibition [4]: 39.8% (active)

SMILES: CC(C)c1ccc(-c2nnn(CCC(=O)O)n2)cc1
- inhibition [1]: 52.2% (active)
- inhibition [2]: 46.8% (active)
- inhibition [3]: 41.3%
- inhibition [4]: 37.5% (active)

SMILES: Cc1ccc(C)c(NC(=O)c2ccccc2NS(=O)(=O)c2cc([N+](=O)[O-])ccc2C)c1
- inhibition [1]: 20.5%
- inhibition [2]: 25.5%
- inhibition [3]: 21%
- inhibition [4]: 22%

SMILES: O=C(C=P(c1ccccc1)(c1ccccc1)c1ccccc1)c1ccccc1-c1ccccc1C(=O)C=P(c1ccccc1)(c1ccccc1)c1ccccc1
- inhibition [1]: 60.6% (active)
- inhibition [2]: 83.9% (active)
- inhibition [3]: 24.4%
- inhibition [4]: 82.8% (active)

SMILES: COC(=O)c1cc(Cl)cc(Cl)c1OS(=O)(=O)N(C)C
- inhibition [1]: -11.6%
- inhibition [2]: -46.8%
- inhibition [3]: -212%
- inhibition [4]: -59.6%

SMILES: COc1ccc(-n2cnc3c(sc4nccc(N(C)C)c43)c2=O)cc1
- inhibition [1]: 40.1%
- inhibition [2]: 22.4%
- inhibition [3]: 33.3%
- inhibition [4]: 11.8%

SMILES: Cc1ccc(S(=O)(=O)N2CCN(S(C)(=O)=O)CC2)cc1
- inhibition [1]: 24.1%
- inhibition [2]: 19.9%
- inhibition [3]: -0.28%
- inhibition [4]: 6.89%

SMILES: O=C(Nc1cccc(S(=O)(=O)Nc2ccccc2Cl)c1)c1ccc(Cl)nc1
- inhibition [1]: -1.42%
- inhibition [2]: 27.7%
- inhibition [3]: 5.83%
- inhibition [4]: 32.2% (active)

SMILES: CCC(=O)c1ccc(Oc2nc3c(c(=O)n(C)c(=O)n3C)n2CC)cc1
- inhibition [1]: 26.3%
- inhibition [2]: 19.6%
- inhibition [3]: 29.4%
- inhibition [4]: 20.9%

SMILES: N=c1c2c(-c3ccccc3)c(-c3ccccc3)n(Cc3ccco3)c2ncn1CCCn1ccnc1
- inhibition [1]: 34%
- inhibition [2]: 54.2% (active)
- inhibition [3]: 43.8%
- inhibition [4]: 57.4% (active)

SMILES: CCCCC(=O)NC(c1ccc(C(C)C)cc1)c1ccc2cccnc2c1O (centres undefined)
- inhibition [1]: 62% (active)
- inhibition [2]: 61.1% (active)
- inhibition [3]: 58.2% (active)
- inhibition [4]: 66% (active)

SMILES: CCOc1cc(C(N)=O)cc(Br)c1OCC
- inhibition [1]: 37.3%
- inhibition [2]: 22.4%
- inhibition [3]: 43.4%
- inhibition [4]: 21.6%

SMILES: COc1ccc(Nc2nc(N3CCCC3)nc3ccccc23)c(OC)c1
- inhibition [1]: 16.8%
- inhibition [2]: 37.1% (active)
- inhibition [3]: 5.96%
- inhibition [4]: 33.2% (active)

SMILES: Cc1ccc(-c2cc3c(N=O)c4ccccc4c-3n[nH]2)cc1
- inhibition [1]: 66.2% (active)
- inhibition [2]: 59.7% (active)
- inhibition [3]: 30.2%
- inhibition [4]: 53% (active)
